The assay relates to Plasmodium falciparum NF54 stage V gametocytes. Nature of the assay: viability index relative to DMSO control (fraction); higher = less gametocyte killing. Conditions: 2.5 µM, library set: Broad Institute DOS, incubation time: 72 h. The method in brief:
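P. falciparum NF54 stage V gametocytes in serum-free screening medium (0.75% gametocytemia, 1.25% hematocrit, 10 µl) were incubated with compound at 2.5 µM in 1,536-well plates for 72 hr at 37°C under low oxygen. Then 3 µl of 2.5 µM MitoTracker Red CMXRos plus 0.13% saponin was added for one to two hours. One field per well was imaged, 20–70 µm2 red particles were counted, and the viability index was the count divided by the plate mean of DMSO wells.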

± gives the uncertainty stated by the source. Over roughly 9,900 compounds, “viability index relative to DMSO control” has its median near 1; the lowest 2% begin near 0.85. Shown is part of a subset that was picked to be rich in the lowest values.

In turn, `COCC(=O)N1[C@H](C#N)[C@H](c2ccccc2-c2cccc(C)c2)[C@H]1CO` displayed a viability index of 1.15 ± 0.053.

Turning to `O=C(C[C@@H]1CC[C@@H]2NC[C@@H](O)COC[C@H]2O1)Nc1ccc(-c2ccccc2)cc1`, the viability index was determined as 1.06 ± 0.024.

The compound `COc1ccc(S(=O)(=O)Nc2ccc3c(c2)C(=O)N([C@H](C)CO)C[C@@H](C)[C@H](CN(C)S(=O)(=O)c2ccc(Cl)cc2)OCCCC[C@@H](C)O3)cc1` yielded a viability index of 0.887 ± 0.072.

Compound `N#C[C@H]1[C@@H](c2ccccc2-c2ccc(F)cc2)[C@@H](CO)N1C(=O)Cc1cccnc1` yielded a viability index of 1.15 ± 0.046.

For `COc1ccc(S(=O)(=O)Nc2ccc3c(c2)C(=O)N([C@H](C)CO)C[C@@H](C)[C@H](CN(C)S(=O)(=O)c2ccc(Cl)cc2)OCCCC[C@H](C)O3)cc1`, the viability index is 0.823 ± 0.033.

For the compound `CC(=O)N1[C@H](CO)[C@@H](c2ccccc2)C12CN(Cc1ccc(Cl)cc1)C2`, the viability index turned out to be 1.06 ± 0.056.

Compound `COc1ccc(S(=O)(=O)Nc2ccc3c(c2)C(=O)N([C@@H](C)CO)C[C@@H](C)[C@H](CN(C)S(=O)(=O)c2ccc(Cl)cc2)OCCCC[C@H](C)O3)cc1` returned a viability index of 0.9073 ± 0.0032.

The compound `COc1ccc(S(=O)(=O)Nc2ccc3c(c2)C(=O)N([C@@H](C)CO)C[C@H](C)[C@H](CN(C)Cc2ccc(C(F)(F)F)cc2)OCCCC[C@@H](C)O3)cc1` yielded a viability index of 1.05 ± 0.2.

In turn, `CCN(C[C@H]1N[C@H](CO)[C@@H]1c1ccccc1)C(=O)c1ccncc1` yielded a viability index of 1 ± 0.019.

The compound `O=C(c1cccc(F)c1)N1CC2(C1)[C@H](c1ccccc1)[C@@H](CO)N2Cc1ccccn1` had a viability index of 1.13 ± 0.11.

Regarding `COCC(=O)N1C[C@@H](C)[C@H](OC)CN(C)C(=O)c2ccc(NC(=O)Nc3cccc(F)c3)cc2OC[C@@H]1C`, the viability index is 1.032 ± 0.0043.

As for `C[C@H]1CCCCO[C@H](CN(C)C(=O)Nc2cccc3ccccc23)[C@@H](C)CN([C@@H](C)CO)C(=O)c2cc(NC(=O)CCC(F)(F)F)ccc2O1`, the viability index amounted to 0.993 ± 0.057.

As to `CCCC(=O)Nc1ccc2c(c1)OC[C@H](C)N(CC1CCOCC1)C[C@@H](C)[C@H](OC)CN(C)C2=O`, the viability index came out at 1.02 ± 0.039.

`COc1ccc(S(=O)(=O)Nc2ccc3c(c2)C(=O)N([C@H](C)CO)C[C@H](C)[C@@H](CN(C)S(=O)(=O)c2ccc(Cl)cc2)OCCCC[C@@H](C)O3)cc1` yielded a viability index of 1.02 ± 0.05.

Take `N#C[C@@H]1[C@H](c2ccccc2-c2cccc(F)c2)[C@@H](CO)N1C(=O)c1cccnc1`: the viability index was determined as 1.09 ± 0.063.

In the case of `Cc1noc(C)c1NC(=O)N(C)C[C@H]1Oc2ccc(NC(=O)Cc3cn(C)c4ccccc34)cc2CC(=O)N([C@H](C)CO)C[C@@H]1C`, the viability index turned out to be 1.04 ± 0.045.

`COc1ccc(S(=O)(=O)Nc2ccc3c(c2)C(=O)N([C@@H](C)CO)C[C@@H](C)[C@@H](CN(C)S(=O)(=O)c2ccc(Cl)cc2)OCCCC[C@@H](C)O3)cc1` showed a viability index of 0.77 ± 0.046.

`COc1ccccc1NC(=O)N1C[C@@H](O)COC[C@H]2O[C@H](CC(=O)N3CCC(Cc4ccccc4)CC3)CC[C@@H]21`: the viability index is 1 ± 0.15.

Turning to `C[C@@H]1CN([C@@H](C)CO)C(=O)CCCn2nncc2CO[C@H]1CN(C)S(=O)(=O)c1ccc(Oc2ccccc2)nc1`, the viability index turned out to be 1 ± 0.074.

Compound `CO[C@@H]1CN(C)C(=O)c2cc(NC(=O)Nc3cc(F)ccc3F)ccc2OC[C@@H](C)NC[C@H]1C` showed a viability index of 1.105 ± 0.0072.

Regarding `COc1ccc(S(=O)(=O)Nc2ccc3c(c2)C(=O)N([C@@H](C)CO)C[C@@H](C)[C@@H](CN(C)Cc2ccc(C(F)(F)F)cc2)OCCCC[C@H](C)O3)cc1`, the viability index was 0.994 ± 0.023.

The compound `COc1ccc(S(=O)(=O)Nc2ccc3c(c2)C(=O)N([C@@H](C)CO)C[C@H](C)[C@@H](CN(C)Cc2ccc(C(F)(F)F)cc2)OCCCC[C@@H](C)O3)cc1` registered a viability index of 0.829 ± 0.0097.

Consider `C/C=C/c1ccc([C@H]2[C@H]3CNC[C@@H]2N3S(=O)(=O)Cc2ccccc2)cc1`, for which the viability index stood at 1.06 ± 0.047.

Compound `COc1ccc(S(=O)(=O)Nc2ccc3c(c2)C(=O)N([C@@H](C)CO)C[C@H](C)[C@H](CN(C)S(=O)(=O)c2ccc(Cl)cc2)OCCCC[C@@H](C)O3)cc1` yielded a viability index of 0.953 ± 0.064.

The compound `C[C@@H]1CCn2cc(nn2)COC[C@H](C)NC1=O` gave a viability index of 1.06 ± 0.018.

`COc1ccc(S(=O)(=O)Nc2ccc3c(c2)C(=O)N([C@H](C)CO)C[C@H](C)[C@@H](CN(C)S(=O)(=O)c2ccc(Cl)cc2)OCCCC[C@H](C)O3)cc1` came in with a viability index of 0.886 ± 0.03.

The compound `O=C(C[C@H]1CC[C@@H]2NC[C@H](O)COC[C@H]2O1)Nc1ccc(-c2ccccc2)cc1` had a viability index of 1.0439 ± 3.9e-05.

Regarding `COc1ccc(S(=O)(=O)Nc2ccc3c(c2)C(=O)N([C@H](C)CO)C[C@@H](C)[C@@H](CN(C)S(=O)(=O)c2ccc(Cl)cc2)OCCCC[C@@H](C)O3)cc1`, the viability index was 0.533 ± 0.11.

`Cc1cccc(S(=O)(=O)N2C[C@H]3[C@@H](c4ccccc42)[C@H](CO)N3Cc2ccc3c(c2)OCO3)c1` yielded a viability index of 1.01 ± 0.012.

With `O=C(C[C@@H]1CC[C@H]2NC[C@@H](O)COC[C@@H]2O1)Nc1ccc(-c2ccccc2)cc1`, the viability index was found to be 0.826 ± 0.077.

In turn, `COc1ccc(S(=O)(=O)Nc2ccc3c(c2)C(=O)N([C@@H](C)CO)C[C@@H](C)[C@@H](CN(C)S(=O)(=O)c2ccc(Cl)cc2)OCCCC[C@H](C)O3)cc1` returned a viability index of 0.911 ± 0.031.

For the origin of these results see the supplement of paper PMC4723716.
